The whole screen tested about 2,000 compounds, of which about 250 (12%) were called active. Only a selection was taken, and actives are over-represented in it overall. Values without a mark were called inactive. Cut-off read from the data, not from the text of the source: active = hERG blockade below about -20% or above about 20%; inactive = in between.

The assay deals with Voltage-gated inwardly rectifying potassium channel KCNH2 (Homo sapiens) (UniProt Q12809). The experiment in a line: KCNH2 potassium channel function modulators, cell-based (AID 376).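 Note: 0% = buffer alone and 100% = reference blocker.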 Conditions: hERG-expressing cells, channel activity single-concentration screen; concentration not given here. On the technique in general: The hERG channel carries a current that helps repolarise heart muscle cells.
Sequence of Voltage-gated inwardly rectifying potassium channel KCNH2 (Homo sapiens) (Q12809 whole entry, looked up): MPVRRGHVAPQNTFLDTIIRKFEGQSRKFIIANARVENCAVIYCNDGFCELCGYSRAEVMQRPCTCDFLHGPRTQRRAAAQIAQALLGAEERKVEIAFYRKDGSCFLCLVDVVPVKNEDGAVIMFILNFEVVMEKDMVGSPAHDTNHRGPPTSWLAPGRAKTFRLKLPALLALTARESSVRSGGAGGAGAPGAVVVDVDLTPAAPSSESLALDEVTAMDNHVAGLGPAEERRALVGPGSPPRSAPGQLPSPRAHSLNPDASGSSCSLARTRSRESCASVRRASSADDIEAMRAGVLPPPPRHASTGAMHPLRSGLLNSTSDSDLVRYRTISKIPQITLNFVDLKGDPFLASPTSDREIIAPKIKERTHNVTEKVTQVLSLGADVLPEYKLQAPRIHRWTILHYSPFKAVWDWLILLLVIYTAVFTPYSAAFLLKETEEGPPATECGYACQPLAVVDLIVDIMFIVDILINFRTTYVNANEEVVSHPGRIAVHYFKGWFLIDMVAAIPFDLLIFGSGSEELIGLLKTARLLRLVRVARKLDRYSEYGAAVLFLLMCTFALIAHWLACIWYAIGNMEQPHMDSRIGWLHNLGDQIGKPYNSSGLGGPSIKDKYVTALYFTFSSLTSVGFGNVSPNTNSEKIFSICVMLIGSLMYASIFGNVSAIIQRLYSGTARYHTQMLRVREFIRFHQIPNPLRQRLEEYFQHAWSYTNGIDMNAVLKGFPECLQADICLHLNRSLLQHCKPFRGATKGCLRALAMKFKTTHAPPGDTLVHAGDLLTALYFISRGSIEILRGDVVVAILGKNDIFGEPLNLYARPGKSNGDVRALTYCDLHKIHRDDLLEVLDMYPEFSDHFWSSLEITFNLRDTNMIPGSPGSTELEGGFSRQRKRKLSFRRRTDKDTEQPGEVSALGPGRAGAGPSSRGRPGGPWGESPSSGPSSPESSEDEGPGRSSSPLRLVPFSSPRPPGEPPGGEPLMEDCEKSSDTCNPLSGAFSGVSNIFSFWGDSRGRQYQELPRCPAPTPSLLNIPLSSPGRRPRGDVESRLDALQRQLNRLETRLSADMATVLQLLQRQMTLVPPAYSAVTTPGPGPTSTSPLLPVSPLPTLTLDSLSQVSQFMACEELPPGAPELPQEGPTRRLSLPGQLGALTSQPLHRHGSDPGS
Regarding `Cc1cc(Cc2cc(C)cc(C(C)(C)C)c2O)c(O)c(Cc2cc(C)cc(C(C)(C)C)c2O)c1`, the hERG blockade was 15.5%.
`Cc1ccc(S(=O)(=O)Oc2cc(S(=O)(=O)O)cc3cc(S(=O)(=O)O)cc(N)c23)cc1`: the hERG blockade is 11.5%.
Take `CN(C)CCCN1c2ccc(O)cc2Sc2ccc(Cl)cc21`: the hERG blockade is 62.7% (active).
As to `O=C1c2ccccc2-c2ccc(N=[N+]([O-])c3ccc4c(c3)C(=O)c3ccccc3-4)cc21`, the hERG blockade is -2.94%.
With `C=CCSc1nc2ccccc2c(=O)n1Cc1ccco1`, the hERG blockade was 3.62%.
Then `C[N+](C)(C)CC(=O)NN=Cc1ccncc1`, with -9.76%; and `NNC(=O)c1ccc(OCc2nc3ccccc3[nH]2)cc1`, with 0.772%; and `Cc1cccc2cc3ccc4ccccc4c3cc12`, with 11.1%.
Consider `CC12CCC3c4ccc(O)cc4CCC3C1CCC2OC(=O)CCC1CCCC1` (stereo not given), for which the hERG blockade was 6.8%.
With `O=C(O)CCC(=O)c1ccc2ccc3cccc4ccc1c2c34`, the hERG blockade was -66.6% (active).
In the case of `O=C(O)C1CCCN1Cc1c[nH]c2ccccc12` (stereo not given), the hERG blockade is -17.1%.
For the compound `O=C(O)C(Cc1ccccc1)Cc1ccccc1`, the hERG blockade was -4.1%.
In the case of `Oc1c(C(Nc2ccccn2)c2ccccc2)ccc2cccnc12` (stereo not given), the hERG blockade was 12.1%.
`C=C(C)CN(CC#N)CC(=C)C`: the hERG blockade is -3.17%.
Regarding `CC(C(=O)O)C(=Cc1ccc2c(c1)OCO2)C(=O)O` (stereo not given), the hERG blockade was 0.849%.
`Cc1cc(=O)[nH]c(N=C(N)Nc2ccc(Cl)cc2)n1`: the hERG blockade was -17.7%.
Consider `O=C(O)CC(CC(=O)O)C(=O)O`, for which the hERG blockade is 15.6%.
On to `O=[N+]([O-])c1ccc2ncccc2c1CCc1c([N+](=O)[O-])ccc2ncccc12`, for which the hERG blockade is 2.28%.
With `COc1ccc2c(c1)CN(C(C)C1CCC3C4CCC5CC(O)CCC5(C)C4CCC31C)CO2` (stereo not given), the hERG blockade is 51.3% (active).
Take `CC(O)(CNS(=O)(=O)c1ccccc1)c1ccccc1` (stereo not given): the hERG blockade is -5.67%.
For `[N-]=[N+]=Nc1ccccc1-c1ccccc1[N+](=O)[O-]`, the hERG blockade was -19.7%.
Then `NCC(=O)Nc1ccccc1`, with 5.81%; and `CN(C)CCNc1ccccn1`, with 5.77%.
As to `CC1(C)SC2C(NC(=O)Cc3ccccc3)C(=O)N2C1C(=O)O` (stereo not given), the hERG blockade was 1.04%.
For `CCOC(=O)Nc1nc(-c2ccccc2)c(C)s1`, the hERG blockade is 18.9%.
Consider `O=C(NC1(C(=O)O)CC1c1ccccc1)c1ccccc1` (stereo not given), for which the hERG blockade is 6.62%.
As to `NC(Cc1ccccc1)C(=O)O` (stereo not given), the hERG blockade was 16.4%.
To `O=S(=O)(O)c1ccc(N=Nc2ccc3c(S(=O)(=O)O)cccc3c2O)c2ccccc12` belongs 14.9%; to `Cc1ccc(N=Nc2ccc(N)cc2C)c(S(N)(=O)=O)c1`, 23.9% (active).
On to `Cc1ccc(S(=O)(=O)OC2CCN(C)CC2)cc1`, for which the hERG blockade was -11.1%.
As to `CC(C)(C)c1ccc(OCC(=O)O)c(Cl)c1`, the hERG blockade is -5.3%.
Then `CN1CC(c2ccccc2)C(O)(C2(c3ccccc3)CN(C)CC(c3ccccc3)C2=O)C(c2ccccc2)C1` (stereo not given), with 20.8% (active); and `Nc1ccccc1N=Nc1c(S(=O)(=O)O)cc2cc(S(=O)(=O)O)cc(O)c2c1O`, with 21.5% (active).
To `O=[N+]([O-])c1cc(Cl)cc2c1nc(NCCO)c1ccccc12` belongs 38% (active); to `Clc1ccc(Cl)c(Nc2ccnc(SCc3ccccc3)n2)c1`, -4.72%; to `[N-]=[N+]=NC1C(O)C(CO)OC1n1cnc2c(N)ncnc21` (stereo not given), -1.39%.
On to `N=C(N)SC(c1ccccc1)c1ccccc1`, for which the hERG blockade is 22.5% (active).
To `O=C(O)c1cc(-c2ccc(-c3ccc(-c4cc(C(=O)O)c5cc(Cl)ccc5n4)cc3)cc2)nc2ccc(Cl)cc12` belongs -1.3%.
Turning to `C[N+]1(CCCC[N+]2(C)CCCCCCC2)CCCCCCC1`, the hERG blockade was 13.6%.
On to `O=C(O)C(Cc1ccc([N+](=O)[O-])cc1)=NO`, for which the hERG blockade was 0.35%.
With `O=C=Nc1ccc(Cc2ccc(N=C=O)cc2)cc1` (tested in a mixture with another compound), the hERG blockade was 20% (active).
Then `OC(CNc1ccccn1)c1ccccc1` (stereo not given), with 5.58%; and `N=C(N)c1ccc(-c2ccc(-c3ccc(C(=N)N)cc3)o2)cc1`, with 38.8% (active).
With `N=Nc1c(OC(=O)Nc2cccc(Cl)c2)[nH]c2ccccc12`, the hERG blockade was 1.43%.
As for `COc1ccc2c(=O)cc(-c3ccncc3)oc2c1OC`, the hERG blockade was 72.1% (active).
To `COc1c2c(c3c(c1CCC(=O)O)OC(C)(C)C=C3)OC(C)(C)C=C2` belongs -28.9% (active).
Then `CN(C)Cc1cc(C(C)(C)C)ccc1-c1ccc(C(C)(C)C)cc1CN(C)C`, with 17.8%; and `CC1(C)SC2C(C(=O)O)N=C(Cc3ccccc3)N2C1C(=O)O` (stereo not given), with 4.53%; and `NC(N)=NNC(=O)C(=O)O`, with -3.63%.
Turning to `CC1CCCC=CC2CC(OC(=O)CN(C)C)CC2C(O)C=CC(=O)O1` (stereo not given), the hERG blockade is -21.9% (active).
On to `O=C(c1nc2ccc([N+](=O)[O-])cc2[nH]c1=O)C(O)c1ccc2c(c1)OCO2` (stereo not given), for which the hERG blockade was -14.1%.
Regarding `CCN1CCC(O)(C(C(=O)O)c2ccccc2)CC1` (stereo not given), the hERG blockade is 4.76%.
On to `CC1(C(=O)O)CCCC1C(=O)O` (stereo not given), for which the hERG blockade is 0.951%.
To `COc1ccc(CC(O)CN2CCOCC2)cc1` (stereo not given) belongs -3.36%.
Then `NC(CCc1ccccc1)(C(=O)O)c1ccccc1` (stereo not given), with -9.5%; and `O=C(NCCO)c1ccc(Cl)cc1`, with 5.8%; and `CN(CCO)Cc1ncccc1O`, with -0.376%.
Consider `COc1cc2c(cc1O)C(c1cc(O)c(O)c(OC)c1)C(O)(C(=O)O)C(CO)C2O` (stereo not given), for which the hERG blockade was -2.14%.
With `C=C(C)COc1ccc2c(c1)CCC1C2CCC2(C)C(=O)C(=NO)CC12` (stereo not given), the hERG blockade is 0.877%.
`N=C(N)C(N=Nc1ccccc1)C(=N)N` (stereo not given): the hERG blockade was 14.2%.
In the case of `N=C(N)c1ccc(C=Cc2ccc(C(=N)N)cc2)cc1`, the hERG blockade is 30.2% (active).
In the case of `CN(C)CCNS(=O)(=O)N(C)C`, the hERG blockade is 6.32%.
As to `O=S(=O)(O)c1cc(S(=O)(=O)O)c2c(N=Nc3cccc4ccccc34)c(O)ccc2c1`, the hERG blockade is 14.2%.
Turning to `O=C(O)C(CCc1ccccc1)N1C(=O)c2ccccc2C1=O` (stereo not given), the hERG blockade is 0.137%.
For `Fc1cccc(CSc2ncnc3c2ncn3C2CCCS2)c1` (stereo not given), the hERG blockade was 12.5%.

Source of the values: PubChem BioAssay AID376 (PDSP, 2006).
